# Results taken from PubChem BioAssay (NCATS).
# Records with an inconclusive call do not appear. A call without a number means that no potency is given here. Active and inactive are the calls of the source. Calls come from the whole dose curve; as a rule, active = well fitted curve in the direction sought with a large enough effect; inconclusive = small, poorly fitted or top-dose-only effect, or another doubt; inactive = no such curve, though single readings can be large; an effect the other way counts as inactive or inconclusive.
# Columns and labels:
# [1] = target: Alpha-galactosidase A (Homo sapiens) (UniProt P06280); test: Counterscreen for Glucocerebrosidase Inhibitors: qHTS Assay for Human alpha-Galactosidase at pH 4.5 (AID 992)
# Chain of Alpha-galactosidase A (Homo sapiens) (P06280 whole entry, looked up): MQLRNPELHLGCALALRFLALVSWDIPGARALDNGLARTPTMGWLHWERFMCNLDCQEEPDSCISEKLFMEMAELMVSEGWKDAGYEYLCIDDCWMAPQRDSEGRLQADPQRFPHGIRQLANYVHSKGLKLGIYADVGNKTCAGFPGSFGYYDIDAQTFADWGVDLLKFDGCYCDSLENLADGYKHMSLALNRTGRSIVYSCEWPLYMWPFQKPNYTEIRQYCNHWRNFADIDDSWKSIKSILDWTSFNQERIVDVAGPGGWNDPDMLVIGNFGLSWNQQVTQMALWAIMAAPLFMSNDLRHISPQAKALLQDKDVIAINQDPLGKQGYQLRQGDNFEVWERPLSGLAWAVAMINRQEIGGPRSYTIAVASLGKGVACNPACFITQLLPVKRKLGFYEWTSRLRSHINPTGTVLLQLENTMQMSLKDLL
# In short: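 Human enzyme (2 nM) with 80 uM 4-methylumbelliferyl alpha-D-galactopyranoside in 50 mM citric acid, 0.005% Tween-20, pH 4.5, 20 min at room temperature. Compounds 0.7 nM–77 uM; fluorescence Ex 365/Em 440 after pH 10 stop; AC50 from Hill fits.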
# [2] = target: alpha-glucosidase (Oryza sativa, rice) (UniProt Q653V4); test: Counterscreen for Glucocerebrosidase Inhibitors: qHTS Assay for Rice alpha-Glucosidase at pH 5.0 (AID 997)
# In short: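 Rice alpha-glucosidase (4 nM final) with 400 uM 4-methylumbelliferyl-alpha-D-glucopyranoside in citrate buffer pH 5.0, 20 min at room temperature, stopped at pH 10; fluorescence 365/440 nm, compounds 0.7 nM–77 uM, AC50 from Hill fits.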
# [3] = Cell Viability - LYMP1-002 - Assay at 24 hr (AID 993)
# In short: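 Human lymphoblastoid LYMP1-002 cells, 2500/well in complete medium, were treated with compounds for 24 h at 37 C; intracellular ATP was read by CellTiter-Glo luminescence. AC50 values came from Hill-equation fits of qHTS concentration-response data.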
# [4] = Cell Viability - LYMP1-002 - Assay at 40 hr (AID 994); note: nearly all actives have a fitted effect of over 60% in size
# In short: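 Human lymphoblastoid cells, 2500/well in complete medium, were preincubated 5 hr at 37 C, then exposed to compounds for 40 hr at 37 C. Intracellular ATP was read by CellTiter-Glo luminescence after 30 min at room temperature; AC50 from Hill-equation fits.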
smiles,measurement,setting,value
C[C@](N)(Cc1ccc(O)c(O)c1)C(=O)O,outcome,[1],inactive
same,outcome,[2],inactive
COc1ccc(CCN(C)CCCC(C#N)(c2ccc(OC)c(OC)c2)C(C)C)cc1OC (centres undefined),outcome,[3],inactive
CN(C)c1nc(N(C)C)nc(N(C)C)n1,outcome,[1],inactive
same,outcome,[2],inactive
OCCN1CCN(CCCN2c3ccccc3Sc3ccc(C(F)(F)F)cc32)CC1,outcome,[1],inactive
same,outcome,[2],inactive
Nc1nnc(-c2cccc(Cl)c2Cl)c(N)n1,outcome,[1],inactive
same,outcome,[2],inactive
OCCN(CCO)c1nc(N2CCCCC2)c2nc(N(CCO)CCO)nc(N3CCCCC3)c2n1,outcome,[2],inactive
CN1CCC(=C2c3ccccc3CC(=O)c3sccc32)CC1,outcome,[1],inactive
same,outcome,[2],inactive
CN(C)C(=O)C(CCN1CCC(O)(c2ccc(Cl)cc2)CC1)(c1ccccc1)c1ccccc1,outcome,[1],inactive
same,outcome,[2],inactive
Cn1ccc2cc3c(cc21)CCN3C(=O)Nc1cccnc1,outcome,[1],inactive
same,outcome,[2],inactive
Cc1cc(C(C)(C)C)cc(C)c1CC1=NCCN1,outcome,[1],inactive
same,outcome,[2],inactive
CC(COc1ccccc1)N(CCCl)Cc1ccccc1 (centres undefined),outcome,[3],inactive
same,Potency,[4],inactive
NC(=O)NO,outcome,[1],inactive
same,outcome,[2],inactive
O=C(c1ccc(OCCN2CCCCC2)cc1)c1c(-c2ccc(O)cc2)sc2cc(O)ccc12,outcome,[1],inactive
same,outcome,[2],inactive
CC[N+](CC)(CC)CCOc1cccc(OCC[N+](CC)(CC)CC)c1OCC[N+](CC)(CC)CC,outcome,[1],inactive
same,outcome,[2],inactive
NC(=O)OCC(COC(N)=O)c1ccccc1,outcome,[1],inactive
same,outcome,[2],inactive
CN1C(C(=O)Nc2ccccn2)=C(O)c2ccccc2S1(=O)=O,outcome,[1],inactive
same,outcome,[2],inactive
NCCCCCC(=O)O,outcome,[1],inactive
same,outcome,[2],inactive
NC12CC3CC(CC(C3)C1)C2,outcome,[1],inactive
same,outcome,[2],inactive
